Laboratory results from PubChem BioAssay (NCATS).
Inconclusive results are not listed. The source made the active and inactive calls. Unless noted, calls come from the whole dose curve.

Legend:
[1] = qHTS for Inhibitors of the Functional Ribonucleoprotein Complex (vRNP) of Lassa (LASV) Arenavirus: LASV Primary Screen - GLuc reporter signal (AID 1347082; calls by dose curve; tested in HEK293 reporter line; note: nearly all actives have a fitted effect of over 60% in size; note: potency is the fitted concentration of half-maximal effect; for activity change, negative = inhibition: % is set by controls: 0 for no effect and ±100 for the full control effect)
[2] = qHTS for Inhibitors of the Functional Ribonucleoprotein Complex (vRNP) of Lassa (LASV) Arenavirus: Viability assay - alamar blue signal for LASV Primary Screen (AID 1347083; calls by dose curve; tested in HEK293 reporter line; note: nearly all actives have a fitted effect of over 80% in size; note: potency is the fitted concentration of half-maximal effect)
[3] = qHTS for Inhibitors of the Functional Ribonucleoprotein Complex (vRNP) of Lymphocytic Choriomeningitis Arenaviruses (LCMV): Viability assay - alamar blue signal for LCMV Primary Screen (AID 1347085; calls by dose curve; tested in HEK293 reporter line; note: nearly all actives have a fitted effect of over 80% in size; note: potency is the fitted concentration of half-maximal effect)
[4] = target: Nucleoprotein (Lymphocytic choriomeningitis virus (strain Armstrong)) (UniProt P09992); assay: qHTS for Inhibitors of the Functional Ribonucleoprotein Complex (vRNP) of Lymphocytic Choriomeningitis Arenaviruses (LCMV): LCMV Primary Screen - GLuc reporter signal (AID 1347086); note: nearly all actives have a fitted effect of over 70% in size; note: potency is the fitted concentration of half-maximal effect; for activity change, negative = inhibition: % is set by controls: 0 for no effect and ±100 for the full control effect
Sequence of Nucleoprotein (Lymphocytic choriomeningitis virus (strain Armstrong)) (P09992 whole entry, looked up): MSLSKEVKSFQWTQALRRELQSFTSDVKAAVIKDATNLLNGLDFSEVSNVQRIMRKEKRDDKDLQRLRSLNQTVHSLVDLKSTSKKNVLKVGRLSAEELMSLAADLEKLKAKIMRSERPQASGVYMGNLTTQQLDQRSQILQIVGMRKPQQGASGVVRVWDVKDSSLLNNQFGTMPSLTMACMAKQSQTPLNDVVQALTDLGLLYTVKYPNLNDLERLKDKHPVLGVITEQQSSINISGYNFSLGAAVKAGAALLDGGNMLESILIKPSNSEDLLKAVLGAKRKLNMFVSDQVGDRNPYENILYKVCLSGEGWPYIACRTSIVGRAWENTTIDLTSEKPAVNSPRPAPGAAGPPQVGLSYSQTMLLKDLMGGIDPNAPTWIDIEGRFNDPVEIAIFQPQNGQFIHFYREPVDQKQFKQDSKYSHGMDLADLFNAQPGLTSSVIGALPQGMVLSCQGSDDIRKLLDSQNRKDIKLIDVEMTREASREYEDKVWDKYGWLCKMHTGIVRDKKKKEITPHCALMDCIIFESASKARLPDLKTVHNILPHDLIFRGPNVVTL

[5] = Cytotoxicity counterscreen for inhibitors of SARS-CoV-2 cell entry (AID 1645845); note: nearly all actives have a fitted effect of over 50% in size; note: potency is the fitted concentration of half-maximal effect; for activity change, negative = cytotoxicity: % is set by controls: 0 for no effect and ±100 for the full control effect
Method in brief: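 After a 15 min room-temperature ATPLite 1step step, luminescence reflected ATP remaining in HEK293-ACE2 cells exposed to compound for 1 h plus 48 h at 37 C, with percent activity set by cell and no-cell controls.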

[6] = Primary qHTS to identify inhibitors of SARS-CoV-2 cell entry (AID 1645846); settings: activity change, negative = inhibition: at 57.1 µM (top of the series) unless noted; note: nearly all actives have a fitted effect of over 45% in size; note: potency is the fitted concentration of half-maximal effect
Method in brief: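 HEK293 cells stably expressing human ACE2, pre-treated 1 h with compound, then infected with MLV particles pseudotyped with Wuhan-Hu-1 spike (C-terminal 19-aa truncation). Luciferase luminescence after 48 h at 37 °C, normalised to spike PP and bald PP.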

[7] = target: Alpha-galactosidase (Coffea arabica) (UniProt Q42656); assay: Counterscreen for Glucocerebrosidase Inhibitors: qHTS Assay for Coffee Bean alpha-Galactosidase at pH 4.5 (AID 957; active = well fitted curve in the direction sought with a large enough effect; an effect the other way counts as inactive or inconclusive;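 note: plate controls were enzyme alone for no effect and no enzyme for full effect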)
Sequence of Alpha-galactosidase (Coffea arabica) (Q42656 whole entry, looked up): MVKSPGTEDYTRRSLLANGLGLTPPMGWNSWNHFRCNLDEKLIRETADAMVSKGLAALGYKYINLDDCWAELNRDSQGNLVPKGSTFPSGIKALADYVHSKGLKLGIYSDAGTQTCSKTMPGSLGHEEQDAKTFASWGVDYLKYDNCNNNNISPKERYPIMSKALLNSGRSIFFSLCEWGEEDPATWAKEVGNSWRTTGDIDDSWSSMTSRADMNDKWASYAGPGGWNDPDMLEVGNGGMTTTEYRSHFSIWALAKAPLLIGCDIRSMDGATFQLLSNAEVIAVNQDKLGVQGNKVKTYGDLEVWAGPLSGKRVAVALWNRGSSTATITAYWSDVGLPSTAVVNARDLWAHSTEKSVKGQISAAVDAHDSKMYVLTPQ
Method in brief: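 Fluorogenic qHTS at pH 4.5 (citrate buffer with Tween-20): 2 nM enzyme, 80 uM 4-MU-alpha-galactoside substrate, compound titrated 0.7 nM to 77 uM, 20 min room temperature. Glycine/NaOH stop; 4-MU read Ex 365/Em 440; Hill-equation AC50 against no-enzyme and enzyme controls.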

[8] = target: Alpha-galactosidase (Coffea arabica) (UniProt Q42656); assay: Counterscreen for Glucocerebrosidase Inhibitors: qHTS Assay for Coffee Bean alpha-Galactosidase at pH 5.9 (AID 998; active = well fitted curve in the direction sought with a large enough effect; an effect the other way counts as inactive or inconclusive;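 note: plate controls were uninhibited enzyme for no effect and no-enzyme basal signal for full effect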)
Method in brief: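 In 50 mM citric acid pH 5.9 with 0.005% Tween-20, coffee bean enzyme hydrolyses 80 uM 4-MU alpha-D-galactopyranoside over 20 min at RT. Activity is normalized to controls; AC50 comes from Hill-modelled concentration-response data.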

[9] = Validation screen for inhibitors of Lassa infection (AID 463096); note: % is set by controls: 0 for no effect and ±100 for the full control effect
[10] = Inducers of the Endoplasmic Reticulum Stress Response (ERSR) in human glioma: Validation (AID 504836; active = well fitted curve in the direction sought with a large enough effect; an effect the other way counts as inactive or inconclusive; note: 0% is about no effect)
Method in brief: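 Stably transfected U87-MG human glioma cells carrying a GRP78-based luminescent sensor were seeded at 1000 cells/well, pin-dosed with compounds and incubated 16 h. Luciferase reagent was then added, and end-point luminescence was read after 10 min at room temperature.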

[11] = target: Cytochrome P450 3A4 (Homo sapiens) (UniProt P08684); assay: qHTS Assay for Inhibitors and Substrates of Cytochrome P450 3A4 (AID 884; active = well fitted curve in the direction sought with a large enough effect; an effect the other way counts as inactive or inconclusive; note: potency is the fitted concentration of half-maximal effect; nearly all actives have a fitted effect of over 50% in size)
Sequence of Cytochrome P450 3A4 (Homo sapiens) (P08684 whole entry, looked up): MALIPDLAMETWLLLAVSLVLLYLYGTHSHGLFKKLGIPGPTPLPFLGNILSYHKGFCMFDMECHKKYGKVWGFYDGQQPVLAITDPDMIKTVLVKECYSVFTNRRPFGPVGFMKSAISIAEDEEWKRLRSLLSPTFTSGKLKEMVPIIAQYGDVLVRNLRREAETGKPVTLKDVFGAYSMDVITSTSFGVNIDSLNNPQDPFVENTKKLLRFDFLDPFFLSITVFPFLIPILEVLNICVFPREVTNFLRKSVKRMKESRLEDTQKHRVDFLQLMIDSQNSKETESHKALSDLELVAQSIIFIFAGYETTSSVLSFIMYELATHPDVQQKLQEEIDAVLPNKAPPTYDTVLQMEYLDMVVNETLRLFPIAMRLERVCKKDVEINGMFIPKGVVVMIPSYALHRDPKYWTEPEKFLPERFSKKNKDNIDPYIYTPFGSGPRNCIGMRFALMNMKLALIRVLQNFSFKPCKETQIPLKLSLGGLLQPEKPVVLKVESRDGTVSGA
Method in brief: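 Luminescent readout of luciferin produced by CYP3A4 (20 nM) dealkylation of Luciferin-PPXE, 25 uM (its KM). NADPH-driven reaction ran 60 min at RT after 10 min compound preincubation; data scaled to 57 uM ketoconazole as 100% inhibition.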

[12] = target: Cytochrome P450 3A4 (Homo sapiens) (UniProt P08684); assay: qHTS Assay for Activators of Cytochrome P450 3A4 (AID 885; active = well fitted curve in the direction sought with a large enough effect; an effect the other way counts as inactive or inconclusive; note: nearly all actives have a fitted effect of over 65% in size)
Method in brief: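 Activators are scored by enhanced luminescence from CYP3A4 conversion of luciferin-PPXE (25uM, equal to KM) to luciferin, after 60 min at RT with an NADPH-regenerating system.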

[13] = VSVG counterscreen qHTS to identify inhibitors of SARS-CoV-2 cell entry (AID 1645847); note: potency is the fitted concentration of half-maximal effect; nearly all actives have a fitted effect of over 65% in size
Method in brief: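 HEK293-ACE2 cells (Expi293F, human ACE2) pretreated 1 h with compound, then infected with MLV-based VSV-G pseudotyped particles for 48 h at 37 C; luciferase luminescence normalized to VSV-G PP and bald PP wells.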

[14] = target: Cytochrome P450 2C9 (Homo sapiens) (UniProt P11712); assay: qHTS Assay for Inhibitors and Substrates of Cytochrome P450 2C9 (AID 883; active = well fitted curve in the direction sought with a large enough effect; an effect the other way counts as inactive or inconclusive; note: potency is the fitted concentration of half-maximal effect; nearly all actives have a fitted effect of over 60% in size)
Sequence of Cytochrome P450 2C9 (Homo sapiens) (P11712 whole entry, looked up): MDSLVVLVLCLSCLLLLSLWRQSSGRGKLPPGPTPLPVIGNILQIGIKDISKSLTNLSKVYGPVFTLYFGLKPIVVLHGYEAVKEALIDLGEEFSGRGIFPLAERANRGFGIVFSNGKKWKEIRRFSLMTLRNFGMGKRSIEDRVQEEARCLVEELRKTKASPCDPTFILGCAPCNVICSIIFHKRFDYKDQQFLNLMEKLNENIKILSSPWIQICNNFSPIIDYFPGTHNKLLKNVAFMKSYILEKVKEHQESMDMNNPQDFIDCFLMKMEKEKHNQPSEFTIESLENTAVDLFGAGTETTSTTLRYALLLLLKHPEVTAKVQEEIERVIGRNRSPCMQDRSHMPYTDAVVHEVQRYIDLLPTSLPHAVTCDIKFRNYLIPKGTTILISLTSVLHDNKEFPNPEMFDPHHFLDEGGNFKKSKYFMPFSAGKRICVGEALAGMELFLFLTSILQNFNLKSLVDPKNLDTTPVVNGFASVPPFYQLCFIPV
Method in brief: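 A luminogenic readout tracked human CYP2C9 (10nM) converting deoxyluciferin (100uM, at KM) in 25mM KPO4 during 60 min at 37C with regenerated NADPH. Values normalized to 57uM sulphaphenazole as complete inhibition.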

[15] = target: Bile acid receptor (Homo sapiens) (UniProt Q96RI1); assay: qHTS assay for small molecule agonists of farnesoid X receptor signaling (AID 588527); settings: HEK293T FXR-UAS-bla, beta-lactamase ratio, 16 h; activation: stronger effect = higher value;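 note: 0% = vehicle basal and 100% = reference agonist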
Sequence of Bile acid receptor (Homo sapiens) (Q96RI1 whole entry, looked up): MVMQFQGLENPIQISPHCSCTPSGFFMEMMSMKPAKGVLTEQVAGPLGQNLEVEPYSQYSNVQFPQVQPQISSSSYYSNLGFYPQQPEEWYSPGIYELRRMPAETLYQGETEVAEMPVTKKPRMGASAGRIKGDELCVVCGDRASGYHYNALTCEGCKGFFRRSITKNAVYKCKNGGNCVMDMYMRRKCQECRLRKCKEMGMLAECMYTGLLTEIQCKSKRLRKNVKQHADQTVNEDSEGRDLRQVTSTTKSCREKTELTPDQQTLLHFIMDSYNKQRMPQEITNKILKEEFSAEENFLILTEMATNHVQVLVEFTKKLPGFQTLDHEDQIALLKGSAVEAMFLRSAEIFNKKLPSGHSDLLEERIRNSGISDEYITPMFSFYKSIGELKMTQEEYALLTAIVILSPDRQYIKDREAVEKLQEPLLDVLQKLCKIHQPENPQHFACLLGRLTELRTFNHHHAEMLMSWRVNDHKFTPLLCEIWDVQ
Method in brief: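 Read-out: beta-lactamase reporter fluorescence with CCF4 substrate in GeneBLAzer FXR-UAS-bla HEK293T cells, after 16 h compound exposure at 37 C. Response scaled between DMSO basal (0%) and chenodeoxycholic acid at 100 uM (100%).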

O=C(O)CCCCC(CCSCc1ccccc1)SCc1ccccc1 (configuration not stated)
inactive: Potency [1] | Potency [2] | Potency [3] | Potency [4] | Potency [5]
-0.966%: activity change, negative = inhibition [6]

C[C@@H]1CC[C@@]2(OC1)OC1CC3C4CC=C5CC(O)CCC5(C)C4CCC3(C)C1[C@@H]2C (some centres not stated)
-1.34%: activity change, negative = inhibition [6]
inactive: Potency [1] | Potency [2] | Potency [3] | Potency [4] | Potency [5]

C[C@H](CCC(=O)O)[C@H]1CCC2C3C[C@H](O)[C@@H]4C[C@H](O)CC[C@]4(C)C3CC[C@@]21C (some centres not stated)
inactive: Potency [1] | Potency [2] | Potency [3] | Potency [4] | Potency [5]
-10.6%: activity change, negative = inhibition [6]

CN1CC(=O)NC1=NC(=O)Nc1cccc(Cl)c1
inactive: Potency [1] | Potency [2] | Potency [3] | Potency [4] | Potency [5]
-1.73%: activity change, negative = inhibition [6]

Cc1cncc2cccc(S(=O)(=O)N3CCCN(C(=O)CN)C[C@@H]3C)c12
-30.7%: activity change, negative = inhibition [6]
inactive: Potency [1] | Potency [2] | Potency [3] | Potency [4] | Potency [5]

CNC(=O)c1cc(COc2nnc(Nc3ccc(Cl)cc3)c3ccoc23)ccn1
-17%: activity change, negative = inhibition [6]
inactive: Potency [1] | Potency [2] | Potency [3] | Potency [4] | Potency [5]

Cc1cc(N2CCOCC2)cc2[nH]c(-c3c(NC[C@@H](O)c4cccc(Cl)c4)cc[nH]c3=O)nc12
inactive: Potency [5]
-9.29%: activity change, negative = inhibition [6]
active: Potency [1] 3.85 µM | Potency [2] 0.769 µM | Potency [3] 0.863 µM | Potency [4] 1.53 µM

Cn1cc(-c2ccc3ncc(Cc4ccc5ncccc5c4)n3n2)cn1
inactive: Potency [1] | Potency [2] | Potency [3] | Potency [4] | Potency [5] | Potency [6]

Cn1c(CNc2ccc(C(=N)N)cc2)nc2cc(C(=O)N(CCC(=O)O)c3ccccn3)ccc21
inactive: Potency [1] | Potency [2] | Potency [3] | Potency [4] | activity change, negative = cytotoxicity [5] -8.56% [at 0.702 µM]
-9.36% [at 0.702 µM]: activity change, negative = inhibition [6]

COc1ccc(CC2=NN3C([C@@H](CCc4ccccc4)[C@@H](C)O)=NC(C)C3C(=O)N2)cc1OC (some centres not stated)
inactive: Potency [1] | Potency [2] | Potency [3] | Potency [4] | Potency [5] | Potency [6]

O=c1oc2cc(O)ccc2s1
-12.6%: activity change, negative = inhibition [6]
inactive: Potency [1] | Potency [2] | Potency [3] | Potency [4] | Potency [5]

CC(C)(O)CCc1ccc(OCc2cc(-c3cccc(OC(F)F)c3)c3ncccc3c2)cc1
-16.6%: activity change, negative = inhibition [6]
inactive: Potency [1] | Potency [2] | Potency [3] | Potency [4] | Potency [5]

CC1(COc2ccc3c(c2)ncn3-c2ccc3cccc(N4CCC(N)CC4)c3n2)COC1
inactive: Potency [2] | Potency [3] | Potency [4]
active: Potency [1] 0.0544 µM | Potency [5] 28.2 µM | Potency [6] 10 µM

NCc1c[nH]c(=S)n1[C@H]1CCc2c(F)cc(F)cc2C1
-19.7%: activity change, negative = inhibition [6]
inactive: Potency [1] | Potency [2] | Potency [3] | Potency [4] | Potency [5]

C[C@H](Cc1ccc(O)c(O)c1)[C@@H](C)Cc1ccc(O)c(O)c1
-10.6%: activity change, negative = inhibition [6]
inactive: outcome [7] | outcome [8] | Potency [9] | outcome [10] | Potency [1] | Potency [2] | Potency [3] | Potency [4] | Potency [5]

CCC(C)N(C)C(=O)c1cc2ccccc2c(-c2ccccc2Cl)n1 (configuration not stated)
inactive: Potency [9] | outcome [10] | Potency [1] | Potency [2] | Potency [3] | Potency [4] | Potency [5]
4.18%: activity change, negative = inhibition [6]

C[C@H]1[C@@H](OC(=O)CCC(=O)O)O[C@@H]2O[C@@]3(C)CC[C@@H]4[C@H](C)CC[C@@H]1[C@@]24OO3
active: Potency [1] 9.68 µM | Potency [2] 5.44 µM | Potency [3] 5.44 µM | Potency [4] 3.06 µM | Potency [6] 3.16 µM

Oc1ccc(-c2nc(-c3ccc(F)cc3)c(-c3ccncc3)[nH]2)cc1
inactive: Potency [12] | outcome [7] | outcome [8] | outcome [10] | Potency [1] | Potency [2] | Potency [3] | Potency [4] | Potency [5]
active: Potency [11] 1 µM | Potency [13] 3.04 µM

Cc1cnc(CNC(=O)c2c(=O)c3ccc(N4CCCN(C)CC4)nc3n3c2sc2ccccc23)cn1
inactive: Potency [1] | Potency [4] | activity change, negative = cytotoxicity [5] -25.6% [at 11.3 µM]
active: Potency [2] 15 µM | Potency [3] 8.41 µM | Potency [13] 3.12 µM

Cc1noc(-c2ccc(CSCCC(=O)O)cc2)c1NC(=O)OC(C)c1ccccc1Cl (configuration not stated)
-12.6%: activity change, negative = inhibition [6]
inactive: Potency [1] | Potency [2] | Potency [3] | Potency [4]

N#C/C(=C\c1ccc(O)c(O)c1)C(=O)NCc1ccccc1
inactive: outcome [7] | outcome [8] | Potency [9] | outcome [10] | Potency [1] | Potency [2] | Potency [3] | Potency [4] | Potency [5]

O=C1Nc2ccc(I)cc2/C1=C/c1cc(Br)c(O)c(Br)c1
active: Potency [14] 0.0794 µM | Potency [11] 5.01 µM
-7.81%: activity change, negative = inhibition [6]
inactive: Potency [12] | outcome [7] | outcome [8] | Potency [9] | outcome [10] | Potency [1] | Potency [2] | Potency [3] | Potency [4] | Potency [5]

COc1cc(SC)ccc1C(=O)N1CCC(Cc2ccccc2)CC1
inactive: outcome [10] | Potency [1] | Potency [2] | Potency [3] | Potency [4] | Potency [5]

O=c1c(O)c(-c2ccc(O)cc2O)oc2cc(O)cc(O)c12
0.962%: activity change, negative = inhibition [6]
inactive: outcome [7] | outcome [8] | outcome [10] | activation [15] -2.26% | Potency [1] | Potency [2] | Potency [3] | Potency [4] | Potency [5]
